# Inconclusive results are not listed. A number with no mark means an inactive call. Activity calls are given as the source filed them. Calls come from the whole dose curve; as a rule, active = well fitted inhibition curve with a large enough effect; inconclusive = small, poorly fitted or top-dose-only effect; inactive = flat fitted curve, though single readings scatter.
# Tested on: DIV17
# Test: qHTS profiling for inhibitors of Plasmodium falciparum proliferation (AID 504749); note: nearly all actives have a fitted effect of over 60% in size;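 for activity, negative = inhibition: 0% = DMSO vehicle and full inhibition = artemisinin control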
# Settings: P. falciparum in erythrocytes, SYBR Green DNA, 72 h; series mostly up to 28.7 µM; activity, negative = inhibition: at the top concentration
# How it was run: (§1)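 P. falciparum-infected erythrocytes (0.3% parasitemia, 2.5% hematocrit) incubated with compound 72 h at 37 C, 5% CO2. Parasite DNA detected by SYBR Green after lysis, overnight at room temperature; normalised to 0.29 uM artemisinin and DMSO.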
# Potency is the fitted concentration of half-maximal effect.
Structure (SMILES),Potency,"activity, negative = inhibition"
Clc1ccccc1C(c1ccccc1)(c1ccccc1)n1ccnc1,0.287 µM (active),–
Cc1cn([C@H]2C=C[C@@H](CO)O2)c(=O)[nH]c1=O,–,-4.22%
CCOC(=O)c1ncn2c1CN(C)C(=O)c1cc(F)ccc1-2,–,10.8%
CCC1(c2ccccc2)C(=O)NCNC1=O,–,2.65%
CN(C)CCC=C1c2ccccc2C=Cc2ccccc21,3.79 µM (active),–
CCCCc1oc2ccccc2c1C(=O)c1cc(I)c(OCCN(CC)CC)c(I)c1,13.5 µM (active),–
CC#C[C@]1(O)CC[C@H]2[C@@H]3CCC4=CC(=O)CCC4=C3[C@@H](c3ccc(N(C)C)cc3)C[C@@]21C,8.49 µM (active),–
O=C1c2c(O)ccc(O)c2C(=O)c2c(NCCNCCO)ccc(NCCNCCO)c21,2.56 µM (active),–
O=C(c1ccc(OCCN2CCCCC2)cc1)c1c(-c2ccc(O)cc2)sc2cc(O)ccc12,15.1 µM (active),–
Nc1nc2c(ncn2COC(CO)CO)c(=O)[nH]1,–,-3.27% [at 12.8 µM]
CN1CCC(=C2c3ccccc3CC(=O)c3sccc32)CC1,6.01 µM (active),–
O=C(Nc1ccc([N+](=O)[O-])cc1Cl)c1cc(Cl)ccc1O,1.2 µM (active),–
OCCN1CCN(CCCN2c3ccccc3Sc3ccc(C(F)(F)F)cc32)CC1,6.01 µM (active),–
COc1nc(C)nc(Cl)c1NC1=NCCN1,–,7.68% [at 12.8 µM]
CC(COc1ccccc1)N(CCCl)Cc1ccccc1 (stereo not given),6.01 µM (active),–
CC1(CN2CCC(n3c(=O)[nH]c4ccccc43)CC2)OCc2ccccc2-n2cccc21 (stereo not given),13.5 µM (active),–
CC(C)(Oc1ccc(C2CC2(Cl)Cl)cc1)C(=O)O (stereo not given),–,7.19%
NC12CC3CC(CC(C3)C1)C2,–,6.4%
CN(C)CCCN1c2ccccc2CCc2ccc(Cl)cc21,3.38 µM (active),–
CC(C)NCC(O)c1ccc(O)c(O)c1 (stereo not given),–,-8.98%
Nc1c2c(nc3ccccc13)CCCC2,6.75 µM (active),–
CNCCCC12CCC(c3ccccc31)c1ccccc12,10.7 µM (active),–
CC(=O)OCC(CCn1cnc2cnc(N)nc21)COC(C)=O,–,3.11%
CCOC(=O)Nc1ccc(NCc2ccc(F)cc2)nc1N,15.1 µM (active),–

# Tested on: DIV30
# Test: as above
# Settings: P. falciparum in erythrocytes, SYBR Green DNA, 72 h; series mostly up to 28.7 µM; activity, negative = inhibition: at the top concentration
# How it was run: as §1
Structure (SMILES),"activity, negative = inhibition",Potency
COC(=O)Nc1nc2ccc(C(=O)c3cccs3)cc2[nH]1,-5.15%,–
Clc1ccccc1C(c1ccccc1)(c1ccccc1)n1ccnc1,–,0.228 µM (active)
Cc1cn([C@H]2C=C[C@@H](CO)O2)c(=O)[nH]c1=O,1.48%,–
CCOC(=O)c1ncn2c1CN(C)C(=O)c1cc(F)ccc1-2,-0.308%,–
CCC1(c2ccccc2)C(=O)NCNC1=O,-1.52%,–
CCCCc1oc2ccccc2c1C(=O)c1cc(I)c(OCCN(CC)CC)c(I)c1,–,8.49 µM (active)
CC#C[C@]1(O)CC[C@H]2[C@@H]3CCC4=CC(=O)CCC4=C3[C@@H](c3ccc(N(C)C)cc3)C[C@@]21C,–,15.1 µM (active)
O=C1c2c(O)ccc(O)c2C(=O)c2c(NCCNCCO)ccc(NCCNCCO)c21,–,5.1 µM (active)
CN(Cc1cnc2nc(N)nc(N)c2n1)c1ccc(C(=O)N[C@@H](CCC(=O)O)C(=O)O)cc1,-9.99%,–
Nc1nc2c(ncn2COC(CO)CO)c(=O)[nH]1,-6.02% [at 12.8 µM],–
Clc1ccc2c(c1)C(N1CCNCC1)=Nc1ccccc1O2,-23.1%,–
OCCN1CCN(CCCN2c3ccccc3Sc3ccc(C(F)(F)F)cc32)CC1,–,8.49 µM (active)
COc1nc(C)nc(Cl)c1NC1=NCCN1,-1.13% [at 12.8 µM],–
CC1(CN2CCC(n3c(=O)[nH]c4ccccc43)CC2)OCc2ccccc2-n2cccc21 (stereo not given),–,13.5 µM (active)
CC(C)(Oc1ccc(C2CC2(Cl)Cl)cc1)C(=O)O (stereo not given),-1.92%,–
NC12CC3CC(CC(C3)C1)C2,-0.364%,–
CC12CC3CC(C)(C1)CC(N)(C3)C2,-4.31%,–
CC(C)NCC(O)c1ccc(O)c(O)c1 (stereo not given),-3.68%,–
Nc1c2c(nc3ccccc13)CCCC2,-5.08%,–
CC(=O)OCC(CCn1cnc2cnc(N)nc21)COC(C)=O,5.64%,–
CCOC(=O)Nc1ccc(NCc2ccc(F)cc2)nc1N,–,16.9 µM (active)

# Source: PubChem BioAssay (NCATS)
